Assay results as given in PubChem BioAssay AID1159580 (chemical genetic matrix, 2015).
“And” between values parts separate entries of the source, which are not always exact repeats. Identical values can stand only once. Screen size: about 5,500 compounds; about 2,000 (36%) were called active. About 18% were inconclusive and are not listed. Cut-off read from the data, not from the text of the source: active = normalized growth mostly below about 0.91 (no sharp cut-off); inconclusive = no clear call, values can overlap the other calls; inactive = mostly above about 0.92. The list shows a part of the results.

Test: chemical genetic growth profiling, strain panel (AID 1159580);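 note: tested at 20 µM; growth read once vehicle control cultures reached saturation at 30 °C; 1 = growth at the plate median or of vehicle wells; lower values mean less growth of the strain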
Details: S. cerevisiae deletion strains, growth OD

Measured: normalized growth

C/C=C(\C)C(=O)O[C@H]1C[C@@H](OC(C)=O)[C@@]2(C(=O)OC)CO[C@@H]3C2[C@]12CO[C@](O)(C(=O)OC)[C@H]2[C@](C)(C12O[C@@]1(C)[C@H]1C[C@@H]2OC2OC=C[C@@]21O)[C@@H]3O (stereo partly specified)
inactive: locus YAL013W, strain DEP1, hits give low values 0.99 | locus YAL021C, strain ccr4, hits give low values 1 | locus YAL026C, strain drs2, hits give low values 0.982 | locus YAL030W, strain snc1, hits give low values 0.976 | locus YBL061C, strain skt5, hits give low values 0.978 | locus YBR009C, strain hhf1, hits give low values 0.977 | locus YBR021W, strain FUR4, hits give low values 0.997 | locus YBR023C, strain chs3, hits give low values 0.985 | locus YBR171W, strain sec66, hits give low values 0.98 | locus YBR229C, strain ROT2, hits give low values 0.99 | locus YBR231C, strain swc5, hits give low values 0.991 | locus YBR279W, strain paf1, hits give low values 0.992 | locus YCL011C, strain gbp2, hits give low values 0.978 | locus YCL016C, strain dcc1, hits give low values 0.964 | locus YCL029C, strain bik1, hits give low values 0.955 | locus YCL061C, strain MRC1, hits give low values 0.986 | locus YCL069W, strain vba3, hits give low values 0.974 | locus YCR088W, strain abp1, hits give low values 0.986 | locus YDL005C, strain med2, hits give low values 0.963 | locus YDL040C, strain nat1, hits give low values 0.973 | locus YDL074C, strain BRE1, hits give low values 0.964 | locus YDL101C, strain DUN1, hits give low values 0.977 | locus YDL134C, strain PPH21, hits give low values 0.99 | locus YDL185W, strain tfp1, hits give low values 0.978 | locus YDL192W, strain arf1, hits give low values 0.986 | locus YDR001C, strain nth1, hits give low values 0.97 | locus YDR069C, strain doa4, hits give low values 0.969 | locus YDR101C, strain arx1, hits give low values 0.975 | locus YDR137W, strain rgp1, hits give low values 0.984 | locus YDR150W, strain NUM1, hits give low values 1 | locus YDR159W, strain sac3, hits give low values 0.994 | locus YDR162C, strain NBP2, hits give low values 1 | locus YDR195W, strain ref2 0.938 | locus YDR297W, strain sur2, hits give low values 0.975 | locus YDR318W, strain mcm21, hits give low values 0.977 | locus YDR334W, strain swr1, hits give low values 0.973 | locus YDR335W, strain msn5, hits give low values 0.981 | locus YDR388W, hits give low values 0.985 | locus YDR392W, strain spt3, hits give low values 0.969 | locus YDR502C, strain sam2, hits give low values 0.992 | locus YEL003W, strain gim4, hits give low values 1 | locus YEL037C, strain rad23, hits give low values 0.977 | locus YEL061C, strain CIN8 (second series), hits give low values 0.973 | locus YEL061C, strain CIN8, hits give low values 0.995 | locus YER015W, strain faa2, hits give low values 0.987 | locus YER016W, strain bim1, hits give low values 0.977 | locus YER110C, hits give low values 0.971 | locus YER111C, strain swi4, hits give low values 0.983 | locus YER155C, strain BEM2 (second series), hits give low values 0.981 | locus YER155C, strain BEM2, hits give low values 0.997 | locus YER167W, strain BCK2, hits give low values 1 | locus YFR010W, strain ubp6, hits give low values 0.979 | locus YGL078C, strain dbp3, hits give low values 0.995 | locus YGL086W, strain mad1, hits give low values 1 | locus YGL167C, strain pmr1, hits give low values 0.97 | locus YGL173C, strain kem1, hits give low values 0.982 | locus YGL227W, strain vid30, hits give low values 0.99 | locus YGL240W, strain doc1, hits give low values 1 | locus YGL248W, strain PDE1, hits give low values 0.99 | locus YGL253W, strain hxk2, hits give low values 0.986 | locus YGR078C, strain PAC10, hits give low values 0.997 | locus YGR135W, strain pre9, hits give low values 0.971 | locus YGR229C, strain SMI1, hits give low values 1.01 | locus YGR252W, strain gcn5, hits give low values 1.03 | locus YHR013C, strain ard1, hits give low values 0.964 | locus YHR027C, strain rpn1, hits give low values 0.965 | locus YHR030C, strain SLT2, hits give low values 0.989 and 0.98 | locus YHR079C, strain IRE1 (second series), hits give low values 0.969 | locus YHR079C, strain IRE1, hits give low values 0.991 | locus YHR094C, strain hxt1, hits give low values 0.985 | locus YHR129C, strain ARP1, hits give low values 0.992 | locus YHR142W, strain chs7, hits give low values 0.974 | locus YHR200W, strain rpn10, hits give low values 0.987 | locus YIL066C, strain RNR3, hits give low values 0.99 | locus YIL073C, strain SPO22, hits give low values 0.994 | locus YIL125W, strain kgd1, hits give low values 0.995 | locus YIR030C, strain dcg1, hits give low values 0.997 | locus YJL092W, strain hpr5, hits give low values 0.981 | locus YJL095W, strain BCK1 (second series), hits give low values 0.983 | locus YJL095W, strain BCK1, hits give low values 0.98 and 0.993 | locus YJL115W, strain asf1, hits give low values 0.963 | locus YJL129C, strain trk1, hits give low values 0.978 | locus YJL134W, strain LCB3, hits give low values 0.991 | locus YJL154C, strain vps35, hits give low values 0.969 | locus YJL164C, strain tpk1, hits give low values 0.969 | locus YJL166W, strain qcr8, hits give low values 0.99 | locus YJL168C, strain set2, hits give low values 0.978 | locus YJL187C, strain SWE1 (second series), hits give low values 0.978 | locus YJL187C, strain SWE1, hits give low values 0.982 | locus YJR043C, strain POL32, hits give low values 0.996 | locus YJR066W, strain TOR1, hits give low values 0.933
